Measurements as given in PubChem BioAssay (NCATS).
Records with an inconclusive call do not appear. A call without a number means that no potency is given here. The source made the active and inactive calls. Unless noted, the call rests on the fitted dose curve; in most records, active means well fitted curve in the direction sought with a large enough effect; inconclusive means small, poorly fitted or top-dose-only effect, or another doubt; inactive means no such curve, though single readings can be large; an effect the other way counts as inactive or inconclusive.

Assays:
[1] = target: Cytochrome P450 3A4 (Homo sapiens) (UniProt P08684); assay: qHTS Assay for Inhibitors and Substrates of Cytochrome P450 3A4 (AID 884); conditions: recombinant CYP3A4, Luciferin-PPXE luminescence; series mostly up to 57.1 µM; further: nearly all actives have a fitted effect of over 50% in size; further: potency means the concentration at half of the fitted maximal effect
Chain of Cytochrome P450 3A4 (Homo sapiens) (P08684 whole entry, looked up): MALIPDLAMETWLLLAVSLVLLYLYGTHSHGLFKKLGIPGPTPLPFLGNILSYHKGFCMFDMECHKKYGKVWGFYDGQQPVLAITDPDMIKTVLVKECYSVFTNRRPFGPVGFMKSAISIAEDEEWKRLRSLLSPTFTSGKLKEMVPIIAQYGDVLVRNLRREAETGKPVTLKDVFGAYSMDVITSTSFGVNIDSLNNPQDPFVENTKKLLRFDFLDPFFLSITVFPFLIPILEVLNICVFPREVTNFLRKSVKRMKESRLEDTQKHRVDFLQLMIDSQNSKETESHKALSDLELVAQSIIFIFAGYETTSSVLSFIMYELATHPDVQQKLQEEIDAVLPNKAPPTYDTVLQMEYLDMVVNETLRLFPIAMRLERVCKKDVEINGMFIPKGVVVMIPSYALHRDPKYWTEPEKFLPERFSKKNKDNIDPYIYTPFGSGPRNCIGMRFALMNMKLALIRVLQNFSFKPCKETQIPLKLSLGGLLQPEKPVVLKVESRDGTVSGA
Method in brief: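 20 nM human CYP3A4 with 25 uM Luciferin-PPXE (at KM) in 200 mM KPO4, preincubated 10 min with compound; NADPH regeneration started a 60 min RT reaction. Luciferin detected by luminescence, normalized to 57 uM ketoconazole as full inhibition.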

[2] = Confirmatory qHTS to identify inhibitors of SARS-CoV-2 cell entry (AID 1645844; calls by dose curve; further: nearly all actives have a fitted effect of over 45% in size; further: potency means the concentration at half of the fitted maximal effect); conditions: SARS-CoV-2 pseudotyped particle cell entry, luciferase; series mostly up to 57.2 µM
Method in brief: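 HEK293-ACE2 cells (Expi293F stably expressing human ACE2) were pretreated with compounds for 1 hr at 37C, then infected with MLV-based particles carrying Wuhan-Hu-1 spike (C-terminal 19-aa truncation). Luciferase luminescence read after 48 hr; normalized to spike PP (100%) and bald PP (0%).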

[3] = Nrf2 qHTS screen for inhibitors: Validation (AID 493153; active means well fitted inhibition curve with a large enough effect in the main read-out, with a control signal flat, not every such curve was filed as active); conditions: A549 ARE-Fluc reporter, 18-24 h; viability change: measured here: cytotoxicity max response; luciferase luminescence, at 46.1 µM (top of the series)
Method in brief: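 A549 cells carrying ARE-firefly luciferase reporter, 5000 cells/well in 5% FBS OPTI-MEM, treated with compound over a concentration series for 18-24 h at 37 C. Luciferase luminescence gave Nrf2 activity; CellTiter-Fluor fluorescence gave viability.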

[4] = NFAT Signaling Pathway (AID 444; active means well fitted curve in either direction with a large enough effect, not every such curve was filed as active;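 further: carbachol stimulus at about its EC50 of 1 µM final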); conditions: Jurkat NFAT-bla M1, carbachol, beta-lactamase ratio, 5 h
Method in brief: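 Jurkat cells carrying an NFAT-driven β-lactamase reporter and co-transfected muscarinic M1 receptor were treated with compound plus carbachol (1 uM final, an EC50 level) for 5 h at 37 °C. CCF4 loading followed for 1 h at RT; 460/530 nm ratio gave %activity.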

[5] = qHTS Assay for Identification of Small Molecule Agonists for Thrombopoietin (TPO) Signaling Pathway (AID 917); conditions: TPO signaling pathway reporter cells, agonist qHTS; series mostly up to 38.5 µM
Method in brief: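 Murine Ba/F3 cells stably expressing human TPO receptor and a Glycoprotein IIb promoter–luciferase reporter were IL-3-starved overnight, then treated with compounds plus TPO (26 pM final, its EC50) for 24 hrs at 37 C; luminescence was read.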

[6] = target: Cytochrome P450 1A2 (Homo sapiens) (UniProt P05177); assay: p450-cyp1a2 (AID 410; calls by dose curve; further: potency means the concentration at half of the fitted maximal effect); conditions: recombinant CYP1A2, luciferin-ME demethylation, luminescence; series mostly up to 25.6 µM
Chain of Cytochrome P450 1A2 (Homo sapiens) (P05177 whole entry, looked up): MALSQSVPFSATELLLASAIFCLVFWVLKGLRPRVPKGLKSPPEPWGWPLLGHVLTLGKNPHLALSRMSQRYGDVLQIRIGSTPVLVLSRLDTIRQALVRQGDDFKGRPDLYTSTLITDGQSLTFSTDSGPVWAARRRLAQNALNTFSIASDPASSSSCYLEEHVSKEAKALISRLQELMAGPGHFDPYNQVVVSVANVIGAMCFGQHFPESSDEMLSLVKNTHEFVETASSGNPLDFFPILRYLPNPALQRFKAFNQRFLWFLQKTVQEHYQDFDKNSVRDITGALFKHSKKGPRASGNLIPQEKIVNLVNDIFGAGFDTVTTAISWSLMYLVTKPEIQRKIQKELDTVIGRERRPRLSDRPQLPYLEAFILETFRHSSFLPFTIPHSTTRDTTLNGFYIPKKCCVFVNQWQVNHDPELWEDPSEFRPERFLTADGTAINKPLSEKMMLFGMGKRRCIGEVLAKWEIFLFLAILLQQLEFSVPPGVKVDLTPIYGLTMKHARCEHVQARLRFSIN
Method in brief: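 20nM CYP1A2 with 100uM Luciferin-ME (at Km) in 100mM KPO4; compound preincubated 10 min, NADPH regeneration added, 60 min at room temperature. Luciferin quantified by luminescence after detection reagent; normalized to 57 uM furafylline.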

[7] = target: Muscarinic acetylcholine receptor M1 (Rattus norvegicus) (UniProt P08482); assay: qHTS Assay for Antagonists of Acetylcholine Muscarinic M1 Receptor: Kinetic Measurement of Intracellular Calcium Response (AID 943); conditions: M1-expressing cells, kinetic intracellular calcium fluorescence; series mostly up to 35.3 µM; further: nearly all actives have a fitted effect of over 75% in size; further: potency means the concentration at half of the fitted maximal effect
Chain of Muscarinic acetylcholine receptor M1 (Rattus norvegicus) (P08482 whole entry, looked up): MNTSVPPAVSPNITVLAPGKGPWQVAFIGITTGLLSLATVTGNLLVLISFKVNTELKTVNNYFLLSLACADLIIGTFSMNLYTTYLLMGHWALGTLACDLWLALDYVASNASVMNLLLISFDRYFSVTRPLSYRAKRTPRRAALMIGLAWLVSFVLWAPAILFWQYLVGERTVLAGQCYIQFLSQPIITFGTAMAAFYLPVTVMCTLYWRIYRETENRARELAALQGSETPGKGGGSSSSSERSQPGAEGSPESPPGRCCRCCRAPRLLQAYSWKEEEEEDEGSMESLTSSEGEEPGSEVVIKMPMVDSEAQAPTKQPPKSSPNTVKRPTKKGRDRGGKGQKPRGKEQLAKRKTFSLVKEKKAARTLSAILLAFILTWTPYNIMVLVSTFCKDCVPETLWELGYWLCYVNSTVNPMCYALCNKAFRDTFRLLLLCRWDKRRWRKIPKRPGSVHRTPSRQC
Method in brief: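 CHO cells expressing rat M1 receptor, Fluo-4 loaded, preincubated 10 min with compound, then stimulated with EC80 carbachol (100 nM final). Kinetic calcium fluorescence over 4 min; response taken as peak over basal signal.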

[8] = target: Muscarinic acetylcholine receptor M1 (Rattus norvegicus) (UniProt P08482); assay: qHTS Assay for Antagonists of Acetylcholine Muscarinic M1 Receptor: Measurement of IP-One Response (AID 944); conditions: CHO-M1 cells, IP-One HTRF, antagonist mode; series mostly up to 46.1 µM; further: nearly all actives have a fitted effect of over 75% in size; further: potency means the concentration at half of the fitted maximal effect
Method in brief: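 CHO cells stably expressing rat M1, pretreated 10 min with compound, then stimulated 30 min with carbachol at EC80 (200 nM) in LiCl-containing buffer pH 7.4; IP1 accumulation read by HTRF competition (665/620 nm).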

[9] = target: ATP-dependent 6-phosphofructokinase (Trypanosoma brucei brucei) (UniProt O15648); assay: qHTS Assay to Find Inhibitors of T. brucei phosphofructokinase: hit validation (AID 492961);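 further: luminescence reports ADP formed as PFK phosphorylates fructose-6-phosphate with ATP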; conditions: T. brucei PFK, ADP-Glo luminescence; series mostly up to 51.4 µM
Chain of ATP-dependent 6-phosphofructokinase (Trypanosoma brucei brucei) (O15648 whole entry, looked up): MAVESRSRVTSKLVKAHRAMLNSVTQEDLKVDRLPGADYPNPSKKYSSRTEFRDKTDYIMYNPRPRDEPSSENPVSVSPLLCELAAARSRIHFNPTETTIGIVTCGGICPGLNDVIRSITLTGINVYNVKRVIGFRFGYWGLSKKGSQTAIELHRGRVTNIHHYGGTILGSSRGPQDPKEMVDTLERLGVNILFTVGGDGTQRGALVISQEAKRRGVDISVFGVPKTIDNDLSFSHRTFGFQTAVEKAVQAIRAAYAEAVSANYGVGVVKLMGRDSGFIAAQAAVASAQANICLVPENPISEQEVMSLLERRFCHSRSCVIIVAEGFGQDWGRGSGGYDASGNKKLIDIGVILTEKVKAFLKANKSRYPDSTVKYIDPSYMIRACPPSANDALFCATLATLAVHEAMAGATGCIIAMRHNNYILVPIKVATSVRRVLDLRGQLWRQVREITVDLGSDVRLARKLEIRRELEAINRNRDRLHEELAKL
Method in brief: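 Percent activity derived from corrected luminescence, normalized between 0x and 1x enzyme controls, then fitted to concentration-response curves. Conditions: 1.25 nM PFK, 0.1 mM ATP, 0.5 mM F6P, 45 min RT.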

[10] = test system: 3D7; assay: qHTS profiling for inhibitors of Plasmodium falciparum proliferation (AID 504749); further: nearly all actives have a fitted effect of over 60% in size; further: potency means the concentration at half of the fitted maximal effect; conditions: P. falciparum in erythrocytes, SYBR Green DNA, 72 h; series mostly up to 28.7 µM
Method in brief: (§1)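 Parasite proliferation within erythrocytes, 72 h exposure. Endpoint: SYBR Green I fluorescence after overnight lysis at room temperature. Controls: 0.29 uM artemisinin, DMSO.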

[11] = test system: CP211; assay: as above; conditions: P. falciparum in erythrocytes, SYBR Green DNA, 72 h; series mostly up to 28.7 µM
Method in brief: as §1

[12] = test system: CP247; assay: as above; conditions: P. falciparum in erythrocytes, SYBR Green DNA, 72 h; series mostly up to 28.7 µM
Method in brief: as §1

[13] = test system: CP256; assay: as above; conditions: P. falciparum in erythrocytes, SYBR Green DNA, 72 h; series mostly up to 28.7 µM
Method in brief: as §1

[14] = test system: CP268; assay: as above; conditions: P. falciparum in erythrocytes, SYBR Green DNA, 72 h; series mostly up to 28.7 µM
Method in brief: as §1

[15] = test system: Dd2; assay: as above; conditions: P. falciparum in erythrocytes, SYBR Green DNA, 72 h; series mostly up to 28.7 µM
Method in brief: as §1

[16] = test system: ECU; assay: as above; conditions: P. falciparum in erythrocytes, SYBR Green DNA, 72 h; series mostly up to 28.7 µM
Method in brief: as §1

[17] = test system: FAB9; assay: as above; conditions: P. falciparum in erythrocytes, SYBR Green DNA, 72 h; series mostly up to 28.7 µM
Method in brief: as §1

[18] = test system: PC15; assay: as above; conditions: P. falciparum in erythrocytes, SYBR Green DNA, 72 h; series mostly up to 28.7 µM
Method in brief: as §1

[19] = test system: PC49; assay: as above; conditions: P. falciparum in erythrocytes, SYBR Green DNA, 72 h; series mostly up to 28.7 µM
Method in brief: as §1

[20] = test system: W2; assay: as above; conditions: P. falciparum in erythrocytes, SYBR Green DNA, 72 h; series mostly up to 12.8 µM
Method in brief: as §1

For `CC(C)(O)/C=C\C(=O)[C@](C)(O)[C@H]1[C@H](O)C[C@]2(C)[C@@H]3CC=C4[C@@H](C=C(O)C(=O)C4(C)C)[C@]3(C)C(=O)C[C@@]12C`, the Potency [1] was 398 nM (active).

In the case of `Cc1c(N)nc([C@H](CC(N)=O)NC[C@@H](N)C(N)=O)nc1C(=O)N[C@H](C(=O)N[C@@H](C)[C@H](O)[C@@H](C)C(=O)N[C@@H](C(=O)NCCc1nc(-c2nc(C(=O)NCCC[S+](C)C)cs2)cs1)[C@@H](C)O)C(O[C@H]1O[C@H](CO)[C@H](O)[C@@H](O)[C@H]1O[C@H]1O[C@H](CO)[C@@H](O)[C@H](OC(N)=O)[C@@H]1O)c1cnc[nH]1` (stereo partly specified), the Potency [2] is reported as 34.1 nM (active).

For `CC(C)[C@]12O[C@H]1[C@@H]1O[C@@]13[C@@]1(C)CCC4=C(COC4=O)[C@@H]1C[C@@H]1O[C@@]13C2=O`, the Potency [2] was 271 nM (active).

In the case of `CO[C@H]1CCC(O[C@H]2C[C@H]([C@]3(C)CC[C@]4(C[C@H](O)[C@@H](C)[C@@H]([C@@H](C)/C=C(\C)C(=O)[C@H](C)C[C@H](C)C(=O)O)O4)O3)O[C@]3(O[C@@H]([C@H]4O[C@@](O)(CO)[C@H](C)C[C@@H]4C)C[C@@H]3C)[C@@H]2C)O[C@@H]1C` (stereo partly specified), the Potency [2] is reported as 681 nM (active).

With `CC12CCC3C(CCC4=C(O)C(=O)CCC43C)C1CCC2=O` (stereo unspecified) the outcome [3] was “inactive” and the viability change [3] was 0.774%.

In the case of `C[N+]1(C)C2CC(OC(=O)C(CO)c3ccccc3)CC1C1OC12` (stereo unspecified), the Potency [1] is reported as “inactive”.

With `C#CCN(C)C(C)Cc1ccccc1` (stereo unspecified) the activity change, negative = inhibition ([4]; at 17.2 µM (top of the series)) was -4.45% (inactive).

For `NNCc1cccc(O)c1`, the activity change, negative = inhibition ([4]; at 38 µM (top of the series)) was -15.7% (inactive) and the outcome [5] was “inactive”.

For `CCCN(CCC)C(=O)Cc1c(-c2ccc(Cl)cc2)nc2c(Cl)cc(Cl)cn12`, the Potency [6] was “inactive”, the outcome [5] was “inactive” and the Potency [7] was “inactive”. For the same compound, the Potency [8] was “inactive”.

In the case of `C[C@H]1C2Cc3ccc(O)cc3[C@]1(C)CCN2CC1CC1`, the outcome [3] is reported as “inactive” and the viability change [3] is reported as -0.82%.

For `NCC#Cc1ccccc1`, the Potency [6] was 3160 nM (active), the activity change, negative = inhibition ([4]; at 38 µM (top of the series)) was 3.19% (inactive) and the Potency [8] was “inactive”.

With `CCC1/C=C/C=CCC(C)C(O)[C@@](C)(O)C(=O)C(C)C(O)C(C)C(=O)C(C)C(O)C(C)C=CC(=O)O[C@H]2C(C)C(CC1)O[C@]1(CCC(C)C(CC(C)O)O1)C2C` (stereo partly specified) the Potency [1] was 7940 nM (active).

In the case of `COc1cc(C=C(C#N)C#N)cc(O)c1O`, the Potency [6] is reported as 12600 nM (active), the activity change, negative = inhibition ([4]; at 38 µM (top of the series)) is reported as -29.4% (inactive) and the outcome [5] is reported as “inactive”. The Potency [7] was “inactive”.

For `CC(C)(O)C1C2OC(=O)C1[C@]1(O)C[C@H]3O[C@]34C(=O)O[C@H]2[C@]14C` (stereo partly specified) (tested in a mixture with another compound), the Potency [9] was “inactive”, the Potency [10] was “inactive” and the Potency [11] was “inactive”. For the same compound, the Potency [12] was “inactive”, the Potency [13] was “inactive” and the Potency [14] was “inactive”. The Potency [15] was “inactive”, the Potency [16] was “inactive” and the Potency [17] was “inactive”. For the same compound, the Potency [18] was “inactive”, the Potency [19] was “inactive” and the Potency [20] was “inactive”.

In the case of `C[C@H]1OC[C@@H](C[N+](C)(C)C)O1`, the activity change, negative = inhibition ([4]; at 17.2 µM (top of the series)) is reported as 147% [activator] (active), the outcome [5] is reported as “inactive” and the Potency [7] is reported as “inactive”. For the same compound, the Potency [8] was “inactive”.

In the case of `Oc1ccc2c3c1O[C@H]1[C@@H](O)CC[C@@]4(O)C(C2)N(CC2CCC2)CCC314` (stereo partly specified), the Potency [9] is reported as “inactive”, the Potency [10] is reported as “inactive” and the Potency [11] is reported as “inactive”. For the same compound, the Potency [12] was “inactive”, the Potency [13] was “inactive” and the Potency [14] was “inactive”. For the same compound, the Potency [15] was “inactive”, the Potency [16] was “inactive” and the Potency [17] was “inactive”. For the same compound, the Potency [18] was “inactive”, the Potency [19] was “inactive” and the Potency [20] was “inactive”.

For `CCN(CC)C(=O)N[C@@H]1C[C@@H]2c3cccc4[nH]cc(c34)C[C@H]2N(C)C1`, the Potency [9] was “inactive”, the Potency [10] was “inactive” and the Potency [11] was 3380 nM (active). The Potency [12] was “inactive”, the Potency [13] was 2240 nM (active) and the Potency [14] was “inactive”. For the same compound, the Potency [15] was 3980 nM (active), the Potency [16] was “inactive” and the Potency [17] was “inactive”. For the same compound, the Potency [18] was “inactive”, the Potency [19] was “inactive” and the Potency [20] was 1690 nM (active).

For `CCCC[N+]1(C)C2CC(OC(=O)C(CO)c3ccccc3)CC1C1OC12` (stereo unspecified), the Potency [9] was “inactive”, the Potency [10] was “inactive” and the Potency [11] was “inactive”. The Potency [12] was “inactive”, the Potency [13] was “inactive” and the Potency [14] was “inactive”. For the same compound, the Potency [15] was “inactive”, the Potency [16] was “inactive” and the Potency [17] was “inactive”. For the same compound, the Potency [18] was “inactive”, the Potency [19] was “inactive” and the Potency [20] was “inactive”.

For `CC[C@@H](CO)NC(=O)[C@H]1C=C2c3cccc4c3c(cn4C)C[C@H]2N(C)C1`, the Potency [6] was 15800 nM (active).

In the case of `CCCCN1C2CCC1CC(OC(c1ccc(F)cc1)c1ccc(F)cc1)C2` (stereo unspecified), the Potency [1] is reported as “inactive”, the Potency [7] is reported as 398 nM (active) and the Potency [8] is reported as 2240 nM (active).

In the case of `CCCCN=C(N)NC(=N)N`, the outcome [2] is reported as “inactive”.
